From PubChem BioAssay (NCI)
“And” between values parts separate entries of the source, which are not always exact repeats. Equal entries are not always repeated. The panel holds about 83,000 compounds, 20% with a hit somewhere; the sample as a whole holds those more often.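 The endpoint reported here, percent growth, reads 100 for growth as untreated, 0 for no net growth and -100 for all cells dead.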 The source made the active and inactive calls. The calls were made as follows: active = growth percent below 10; inactive = the rest.

Columns and labels:
Experiment in all cases: NCI-60 one-dose screen, 48 h (100 = growth as untreated, 0 = no growth, -100 = all killed)
Conditions in all cases: 10 µM unless noted
[1] = tested on: HCT-15 colon
[2] = tested on: HT29 colon
[3] = tested on: SNB-75 CNS
[4] = tested on: SNB-19 CNS
[5] = tested on: U251 CNS
[6] = tested on: PC-3 prostate
[7] = tested on: SK-MEL-5 melanoma
[8] = tested on: UACC-62 melanoma
[9] = tested on: LOX IMVI melanoma
[10] = tested on: SK-MEL-28 melanoma

| Compound | growth [1] | growth [2] | growth [3] | growth [4] | growth [5] | growth [6] | growth [7] | growth [8] | growth [9] | growth [10] |
| --- | --- | --- | --- | --- | --- | --- | --- | --- | --- | --- |
| CCOC(=O)c1cnn(CC(O)CC)c1NC(=O)NCc1ccccc1C(F)(F)F (stereo unspecified) | 103% (inactive) | 86.5% (inactive) | 96% (inactive) | 104% (inactive) | 101% (inactive) | 90.8% (inactive) | 97.6% (inactive) | 88.5% (inactive) | 95.5% (inactive) | 108% (inactive) |
| CCOC(=O)c1nc2c3ccccc3cnn2c1C(=O)c1ccc(OC)cc1 | 96.4% (inactive) | 98.4% (inactive) | 88.6% (inactive) | 90.7% (inactive) | 89.9% (inactive) | 90.9% (inactive) | 97.1% (inactive) | 95.5% (inactive) | 94% (inactive) | 120% (inactive) |
| CN(C)CCCn1c2c(c3ccc(N4CCNCC4)cc3c1=O)C(=O)c1ccccc1-2 | -36.5% (active) | -52.4% (active) | 22.3% (inactive) | -13.9% (active) | -54.1% (active) | -34.7% (active) | – | 51.8% (inactive) | -90% (active) | 59.7% (inactive) |
| O=C1OCC2=C1C(c1cccc(C(F)(F)F)c1)c1cc3c(cc1N2CCO)CCC3 (stereo unspecified) | 6.24% (active) | 1.24% (active) | 46% (inactive) | 23% (inactive) | 12.4% (inactive) | 21.7% (inactive) | – | 41.7% (inactive) | 16.5% (inactive) | 52.8% (inactive) |
| O=C(/C=C/c1ccc([N+](=O)[O-])cc1)c1ccccc1 | 77.2% (inactive) | 50.7% (inactive) | 83.4% (inactive) | 98.5% (inactive) | 80.8% (inactive) | 77.5% (inactive) | – | 94.9% (inactive) | 61.4% (inactive) | 103% (inactive) |
| N=C(N)c1ccc(-c2ccc(-c3ccc(F)cc3)s2)nc1 | 10.4% (inactive) | 8.67% (active) | 100% (inactive) | 80.1% (inactive) | 22.3% (inactive) | 65.3% (inactive) | – | 95.9% (inactive) | 18.6% (inactive) | 102% (inactive) |
| O=[N+]([O-])c1ccc(S(=O)Cc2ccccc2)c([N+](=O)[O-])c1 (stereo unspecified) | 6.6% (active) and -44.4% (active) | -67.6% (active) and -20.6% (active) | 105% (inactive) and 50% (inactive) | 92.8% (inactive) and 97.7% (inactive) | 93.6% (inactive) and 91% (inactive) | 93.9% (inactive) and 82.8% (inactive) | – | 54.6% (inactive) and 82.2% (inactive) | -75.4% (active) and -31.4% (active) | 89.4% (inactive) and 23% (inactive) |
| CC(=NCc1ccccc1)c1ccc(O)cc1O | 101% (inactive) | 104% (inactive) | 83.2% (inactive) | 103% (inactive) | 101% (inactive) | 81.7% (inactive) | – | 88.1% (inactive) | 94.1% (inactive) | 103% (inactive) |
| Fc1ccc(NC(c2ccc(F)cc2)C2CCN(CCCCc3ccccc3)CC2)cc1 (stereo unspecified) | 29.3% (inactive) | 3.89% (active) | 63.4% (inactive) | 50% (inactive) | 16.6% (inactive) | 35% (inactive) | – | 26% (inactive) | 11.3% (inactive) | 60.1% (inactive) |
| COc1cc(Cl)cc(-c2nn(C(=O)NS(=O)(=O)c3ccc(Cl)cc3)cc2-c2ccncc2)c1 | 98.4% (inactive) | 30.8% (inactive) | -8.56% (active) | 97.2% (inactive) | 70.6% (inactive) | 88.9% (inactive) | – | 73.3% (inactive) | 45.5% (inactive) | 95.8% (inactive) |
| CCOc1ccc(N2C(N)=NC(N)=NC2(C)C)cc1 | 99.9% (inactive) | 2.75% (active) and 87.4% (inactive) | -3.85% (active) and 82.7% (inactive) | 40.3% (inactive) and 98.2% (inactive) | 20% (inactive) and 68.6% (inactive) | 16% (inactive) and 39.3% (inactive) | – | 41.4% (inactive) and 95.4% (inactive) | 36.7% (inactive) and 90.1% (inactive) | 31.2% (inactive) and 113% (inactive) |
| CN1Cn2c(ccc2C(F)(F)F)C(=O)CS1(=O)=O | 105% (inactive) | 105% (inactive) | 79.1% (inactive) | 105% (inactive) | 101% (inactive) | 105% (inactive) | – | 99.4% (inactive) | 99.2% (inactive) | 105% (inactive) |
| COc1ccc(Oc2nc(Nc3ccc(N4CCOCC4)cc3)ncc2NC(=O)c2cc(OC)cc(OC)c2)cc1 | 67.7% (inactive) | 72% (inactive) | 79.1% (inactive) | 87.4% (inactive) | 82.7% (inactive) | 67.5% (inactive) | 77.2% (inactive) | 87.8% (inactive) | 84.7% (inactive) | 100% (inactive) |
| C=C1C(=O)O[C@H]2[C@H]1CC/C(CNS(=O)(=O)c1ccc3ccccc3c1)=C\CC[C@@]1(C)O[C@@H]21 | -78.5% (active) | -78.2% (active) | 38.2% (inactive) | 71.9% (inactive) | 48.9% (inactive) | 53.6% (inactive) | – | -12% (active) | -84.8% (active) | -8.36% (active) |
| CN1CCCc2cc(/C=C3\SC(=S)N(C(Cc4ccc(O)cc4)C(=O)O)C3=O)ccc21 (stereo unspecified) | 101% (inactive) | 110% (inactive) | 89.9% (inactive) | 92.2% (inactive) | 94.7% (inactive) | 101% (inactive) | – | 93.6% (inactive) | 93.8% (inactive) | 113% (inactive) |
| Cc1ccc(S(=O)(=O)OC[C@@]2(C)CC[C@]3(C)CC[C@]4(C)C(=C3C2)C=C[C@@H]2[C@@]3(C)CCCNC(C)(C)[C@@H]3CC[C@]24C)cc1 | -74.5% (active) | -69.2% (active) | 82.9% (inactive) | 47.8% (inactive) | -95.9% (active) | 43.5% (inactive) | 76.5% (inactive) | 61.1% (inactive) | -99.2% (active) | 96.7% (inactive) |
| O=C(NCCCN1CCCCC1)c1ccc(-c2nc3ccc4[nH]ncc4c3c3c2CCCC3)cc1 | 58.4% (inactive) | 50.7% (inactive) | 17.6% (inactive) | 78.2% (inactive) | 66.7% (inactive) | 29% (inactive) | – | 62.6% (inactive) | 48.3% (inactive) | 72.2% (inactive) |
| O=[N+]([O-])c1cc(C(F)(F)F)ccc1Sc1ccc(C(F)(F)F)cc1[N+](=O)[O-] | 71.2% (inactive) | 18.5% (inactive) | 86% (inactive) | 91.5% (inactive) | 83.9% (inactive) | 84.6% (inactive) | 82.7% (inactive) | 77.8% (inactive) | 28.1% (inactive) | 80.6% (inactive) |
| COc1cc2nc3cc([N+](=O)[O-])ccc3c(NCCNCC(C)(C)O)c2cc1OC | 17% (inactive) | -11.7% (active) | -55.7% (active) | -10.5% (active) | -23.6% (active) | -35.6% (active) | – | -48.6% (active) | -40.9% (active) | -25.7% (active) |
| Cc1ccc(C(=O)c2ccc(CC(=O)N=Nc3c(O)[nH]c4ccc(OC(F)(F)F)cc34)n2C)cc1 | 93.3% (inactive) | 107% (inactive) | 82.1% (inactive) | 94% (inactive) | 97% (inactive) | 98.6% (inactive) | – | 106% (inactive) | 89.8% (inactive) | 99.9% (inactive) |
| O=S(=O)(Nc1cc(Sc2cccc3cccnc23)c(O)c2ccccc12)c1ccc(F)cc1 | -42.9% (active) | -40.9% (active) | 63.8% (inactive) | 42.1% (inactive) | 5.35% (active) | 17% (inactive) | – | -26.9% (active) | -60.7% (active) | -16.2% (active) |
| Cc1ccc2nc3ccccc3c(NCc3ccc(Cl)cc3)c2c1 | 14.5% (inactive) | 5.35% (active) | 66.5% (inactive) | 50.3% (inactive) | 25.1% (inactive) | 39.1% (inactive) | – | 74% (inactive) | -57.1% (active) | 75.5% (inactive) |
| COc1nc(=O)n(C2C=CC(=O)O2)cc1F (stereo unspecified) | 58.5% (inactive) | 55.8% (inactive) | 90.2% (inactive) | 97.8% (inactive) | 103% (inactive) | 110% (inactive) | – | 59.7% (inactive) | 64.9% (inactive) | 96% (inactive) |
| Cc1ccc(NC(=O)N/C(N)=N/c2nc(=O)c3ccccc3s2)cc1 | 104% (inactive) | 103% (inactive) | 83.1% (inactive) | 93% (inactive) | 99.7% (inactive) | 101% (inactive) | 93.4% (inactive) | 83% (inactive) | 104% (inactive) | 102% (inactive) |
| CCC(=O)Oc1cc(Cl)c(Cl)cc1Cl | 103% (inactive) | 103% (inactive) | 89.6% (inactive) | 113% (inactive) | 98.1% (inactive) | 96.4% (inactive) | – | 108% (inactive) | 105% (inactive) | 104% (inactive) |
